Source: PubChem BioAssay (National Center for Advancing Translational Sciences (NCATS))
Pf growth 48h = P. falciparum growth inhibition at 48 hours (one generation). AID 504832. actives 5.9% (n = 310,000). Potency, µM (titrated, usually from 28.7 µM), hits mostly inhibitors. P. falciparum luciferase growth in erythrocytes, 48 h
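A one-generation exposure of luciferase-tagged malaria parasites in RPMI 1640/Albumax erythrocyte culture, 37 C and 5% CO2. Inhibition is inferred from decreased luminescence after adding detection reagent.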
SARS PLP yeast = inhibitors of SARS-CoV papain-like protease in yeast; S. cerevisiae expressing SARS-CoV PLpro, growth rescue; Potency, µM (titrated, usually from 32.9 µM), actives largely listed as activators; actives 0.19% (n = 330,000); AID 485353; calls by dose curve; note: nearly all actives have a fitted effect of over 55% in size
NS1 function inh = blocks influenza NS1 protein function | Potency, µM (doses to about 46.1 µM) | actives 0.4% (n = 270,000) | AID 2326; calls by dose curve; note: actives are rising curves; nearly all actives have a fitted effect of over 50% in size
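S. cerevisiae expressing influenza A NS1, grown in glucose, washed, then diluted 1:100 into pH 6.0 -URA galactose medium with 23 nl compound. Growth recovery read as OD600; NS1-free strain serves as control.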
RE007 growth inh = less growth of the S. pombe RE007 Vpr strain; S. pombe RE007 Vpr strain, BacTiter-Glo ATP luminescence, 24 h; actives 0.21% (n = 360,000); Potency, µM (series often up to 92.2 µM), hits mostly inhibitors; active = well fitted falling curve with a large enough effect; inconclusive = small, poorly fitted or top-dose-only effect; inactive = no such curve, though single readings can be large or run the other way; note: nearly all actives have a fitted effect of over 50% in size
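Fission yeast RE007 carrying one integrated HIV-1 vpr copy, seeded at OD 0.01 in PMG+AL medium with 23 nL pinned compound. Grown 24 h at 30 degrees; viability read by BacTiter-Glo luminescence after 5 min.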
Pf growth 96h = inhibits malaria parasite growth, 96 h. P. falciparum luciferase reporter growth, 96 h. Potency, µM (series often up to 28.7 µM), most hits filed as inhibitors. actives 6.9% (n = 320,000)
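96 h incubation, 37 C, 5% CO2, of luciferase-reporter P. falciparum-infected RBCs (2% hematocrit, 0.05% parasitemia final) with test compounds; endpoint luminescence.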
Numbers stand for hits. Compounds with a hit are over-represented: about 9.5% of the library has one in this group of screens. Unless noted, calls come from the whole dose curve; as a rule, active = well fitted inhibition curve with a large enough effect; inconclusive = small, poorly fitted or top-dose-only effect, or another doubt; inactive = no such curve, though single readings can be large or run the other way.

`c1csc(CNc2ncnc3sccc23)c1` gave RE007 growth inh inactive.
For COc1ccc(OCC(=O)OCC(=O)NC2CCCCC2C)cc1 (configuration not stated) the results were Pf growth 48h inactive, SARS PLP yeast inactive, RE007 growth inh inactive and Pf growth 96h inconclusive.
`CCC(C)c1ccc(C(C)NC(=S)NC2CCCCC2)cc1` (configuration not stated) gave Pf growth 48h 7.38µM, SARS PLP yeast inactive, NS1 function inh inactive, RE007 growth inh inactive and Pf growth 96h 9.28µM.
Screening Cn1c(CNC(=O)CCNC(=O)c2cccc(Cl)c2)cc(=O)n(C)c1=O returned Pf growth 48h inactive, SARS PLP yeast inactive, NS1 function inh inactive, RE007 growth inh inactive and Pf growth 96h inconclusive.
For C=CCn1c(C)cc(C2=NNC(=NCc3ccccc3)SC2)c1C the results were Pf growth 48h inactive, SARS PLP yeast inactive, RE007 growth inh inactive and Pf growth 96h 10.4µM.
Screening O=C(Nc1ccc(F)cc1)Nc1ccc([N+](=O)[O-])cn1 returned Pf growth 48h inactive, SARS PLP yeast inactive, RE007 growth inh inactive and Pf growth 96h inconclusive.
CC(=O)c1ccc(OCCCC(=O)N2CCN(S(=O)(=O)c3ccc(C(C)C)cc3)CC2)cc1 was read as Pf growth 48h 9.3µM, SARS PLP yeast inactive, RE007 growth inh inactive and Pf growth 96h 5.2µM.
CCOc1ccc(NC(=O)C(C)Oc2ccc(C#N)cc2)cc1S(=O)(=O)N1CCCC1 (configuration not stated) was read as Pf growth 48h inconclusive, SARS PLP yeast inactive, RE007 growth inh inactive and Pf growth 96h inconclusive.
`CCOc1ccccc1NC(=O)Nc1ccc(Br)cc1C` gave Pf growth 48h inconclusive, SARS PLP yeast inactive, NS1 function inh inactive, RE007 growth inh inactive and Pf growth 96h inactive.
`Cc1ccccc1C(=O)NNS(=O)(=O)c1cccc([N+](=O)[O-])c1` gave Pf growth 48h inactive, SARS PLP yeast inactive, NS1 function inh inactive, RE007 growth inh inactive and Pf growth 96h inactive.
Screening CCn1nc(C)c(/C=N/NC(=S)Nc2ccc(Cl)cc2Cl)c1C returned Pf growth 48h inactive, SARS PLP yeast inactive, NS1 function inh inactive, RE007 growth inh inactive and Pf growth 96h inconclusive.
`O=C1CCCN1CCCNc1ncnc2c1[nH]c1ccc(Cl)cc12` gave Pf growth 48h inconclusive, SARS PLP yeast inactive, NS1 function inh inactive, RE007 growth inh inactive and Pf growth 96h inconclusive.
CCCOc1ccc(N2C(=O)CC(N3CCCC(C(=O)N4CCCC4)C3)C2=O)cc1 (configuration not stated) was read as Pf growth 48h inactive, SARS PLP yeast inactive, NS1 function inh inactive, RE007 growth inh 18µM and Pf growth 96h inactive.
O=C(Cn1ncc2c([nH]c3ccccc32)c1=O)NCC1CCN(Cc2ccccc2F)CC1 was read as Pf growth 48h inactive, SARS PLP yeast inconclusive, NS1 function inh inactive, RE007 growth inh inactive and Pf growth 96h 9.3µM.
For O=C(CSc1nc(C(F)(F)F)cc(=O)[nH]1)Nc1cccc2ccccc12 the results were Pf growth 48h inactive, SARS PLP yeast inactive, RE007 growth inh inactive and Pf growth 96h inactive.
Screening CCC(=O)OCC(=O)N=c1sccn1Cc1ccccc1Cl returned Pf growth 48h inconclusive, SARS PLP yeast inactive, NS1 function inh inactive, RE007 growth inh inactive and Pf growth 96h inconclusive.
Cc1cccc(OCC(=O)Nc2cc(Cl)ccc2-n2cncn2)c1C was read as Pf growth 48h inconclusive, SARS PLP yeast inactive, RE007 growth inh inactive and Pf growth 96h inconclusive.
`CC1CCCCC12NC(=O)N(CC(=O)NCCc1c[nH]c3ccccc13)C2=O` (configuration not stated) gave Pf growth 48h inconclusive, SARS PLP yeast inactive, RE007 growth inh inactive and Pf growth 96h inactive.
For CCCc1cc(-c2[nH]ncc2-c2ccc3c(c2)OCCCO3)c(O)cc1O the results were Pf growth 48h inconclusive, SARS PLP yeast inactive, NS1 function inh inactive, RE007 growth inh inactive and Pf growth 96h 13µM.
For COc1ccc(N(C)S(=O)(=O)c2cccc(C(=O)NCC(c3ccco3)N3CCCC3)c2)cc1 (configuration not stated) the results were Pf growth 48h 9.3µM, SARS PLP yeast inactive, RE007 growth inh inactive and Pf growth 96h inconclusive.
For COc1ccccc1N1CCN(C2CCCN(C(=O)c3snnc3C)C2)CC1 (configuration not stated) the results were Pf growth 48h inactive, SARS PLP yeast inactive, NS1 function inh inactive, RE007 growth inh inactive and Pf growth 96h 13.1µM.
Cc1cc(C)nc(Nc2nc3ccccc3s2)n1 was read as Pf growth 48h inactive, SARS PLP yeast inactive, RE007 growth inh inactive and Pf growth 96h 1.7µM.
`COc1cc(-c2ccccc2)[nH]c(=S)n1` gave Pf growth 48h inactive, SARS PLP yeast inactive, RE007 growth inh inactive and Pf growth 96h 7.4µM.
For COc1ccc2oc(C(=O)NCCC(C)C)c(C)c2c1 the results were Pf growth 48h inactive, SARS PLP yeast inactive, RE007 growth inh inactive and Pf growth 96h inactive.
O=C(NCc1nc2ccccc2[nH]1)C1=C[C@H](c2ccc3c(c2)OCO3)C[C@H](OCc2ccc(CO)cc2)O1 was read as Pf growth 48h inactive, SARS PLP yeast inactive, NS1 function inh inactive, RE007 growth inh inactive and Pf growth 96h inactive.
`CCOC(=O)c1cc(C(C)(C)C)oc1CNC(=O)c1c(C)oc2c1CCCC2` gave Pf growth 48h 15µM, SARS PLP yeast inactive, NS1 function inh inactive, RE007 growth inh inactive and Pf growth 96h inconclusive.
COc1ccccc1N=Nc1ccc(O)c2ncccc12 was read as Pf growth 48h 2.9µM, SARS PLP yeast inactive, NS1 function inh inactive, RE007 growth inh inconclusive and Pf growth 96h inactive.
CC(=O)Nc1ccc(NC2=C/C(=N/S(=O)(=O)c3cccs3)c3ccccc3C2=O)cc1 was read as Pf growth 48h 0.15µM, SARS PLP yeast inactive, RE007 growth inh inactive and Pf growth 96h inactive.
For Cc1ccccc1OCC(=O)Nc1nnc(COc2ccccc2)s1 the results were RE007 growth inh inactive.
For O=C(CSc1ncn[nH]1)Nc1ccccc1C(=O)O the results were Pf growth 48h inactive, SARS PLP yeast inactive, NS1 function inh inactive, RE007 growth inh inactive and Pf growth 96h 2.94µM.
Screening Cc1ccc(Cl)cc1Nc1nc(-c2sc(NC(=O)C(C)(C)C)nc2C)cs1 returned Pf growth 48h 8.3µM, SARS PLP yeast inactive, NS1 function inh inactive, RE007 growth inh inactive and Pf growth 96h 5.2µM.
Screening COc1cc(NC(=O)c2ccc(C(C)(C)C)cc2)c(OC)cc1NC(=O)CN1CCCCC1 returned Pf growth 48h 6.6µM, SARS PLP yeast inactive, NS1 function inh inactive, RE007 growth inh inactive and Pf growth 96h inactive.
COc1ccc(C[C@H]2CN3C(=NC[C@H]3Cc3ccccc3)N2CCNC(=O)CCC2CCCCC2)cc1 was read as Pf growth 48h inconclusive, SARS PLP yeast inactive, NS1 function inh inactive, RE007 growth inh inactive and Pf growth 96h 4.7µM.
